The supplement of paper PMC6555819

What follows are sequences tested on VDR:RXRa (NR concentration 270 nM, RXRa partner concentration 90 nM) (assay: PBM binding z-score (relative to random genomic background probes); higher = stronger binding; sequences stand for … in GC…GCGATTGACAGCGTAGAATGAAGG).
Method: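 Protein-binding microarray (Agilent 4x180K custom design, double-stranded 60-nt probes: 5' GC cap, 34-nt variable region, 24-nt constant primer region; full probe sequence given). Purified or IVT nuclear receptor:RXRα heterodimers (3:1 NR:RXRα, mostly 270:90 nM) or homodimers were incubated for 1 h in PBS with 2% milk and no ligand, then detected with Alexa488 antibodies. Fluorescence from o1-orientation probes (~5 replicates averaged) was converted to z-scores against 500 random hg19 background probes. Variable regions are seed direct-repeat (DR0–DR5) sites, all their single-nucleotide variants and half-site ablations.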
Sequence CTCGAAAGGTCGGTTGAGGTGAGTATTCGGATAA has a PBM binding z-score of 2.16. Work on TCATATAGGTAAATGCAAGGTGAAAGTCCGATCT yielded a PBM binding z-score of 1.37. For CCTTACGGGTCACTCCAGGTTATAGCGTCGGAGT, the PBM binding z-score was 4.14. Work on GCGCCTGGGGCATCAGCAGGTTACCATAACTTAA yielded a PBM binding z-score of -0.28. With CCAGACAGGTGAAAGGTGACTCAGTCTGGTACGC the PBM binding z-score was 1.3. CTACCAAGGTGCACAAGGTCGTTGATTACTATTC showed a PBM binding z-score of 3.17. In the case of ATACCAAGGTAATCGTGAGGTCGTTGATACTAAC, the PBM binding z-score is reported as 3.1. Sequence ATCTCTAGGTAAAGCTAGTTCAGTGAATGCAAAT has a PBM binding z-score of 0.818. In the case of CCGATTGGGGCAAAGGTTACCATACTCAGTACGA, the PBM binding z-score is reported as 1.6. Work on CAAACTAGGTCAACGGAAGGTCAAAGTCCGCATG yielded a PBM binding z-score of 5.56. ATCTCTAGGTAAAGTTCAGGGAAAGATCGATAGA was tested, and the PBM binding z-score was 1.73. TCTTGTTGGTCACGGAGGTCACACACGACGGGTA gave a PBM binding z-score of 6.07. With TCTTGTAGATCAAAGGTTAAGTAAGCCGAAGCCT the PBM binding z-score was 2.04. In the case of CCTGCTAGGCCAATGGTCAGCTAAAGCAGCTCGC, the PBM binding z-score is reported as -0.792. Sequence CCTGCTATGTCATGGTCAGCTAATCTACAGTATG has a PBM binding z-score of -0.0549. ATACCAAGGTGATCGTGAGGTCGTTGTTACTAAC gave a PBM binding z-score of 3.18. Sequence TCGAGTAGGTTAGTCGGAGCATTCAGCCAACATA has a PBM binding z-score of -0.307. Work on ATCTCTAGGTAAAGATAGTGCAGTGAATGCAAAT yielded a PBM binding z-score of 0.0652. For ATCTATAGGTAAAGTTCAGTGAAAGATCGATAGA, the PBM binding z-score was 1.65. Sequence TCATATAGGTAAGACAGGTGAAAGTCGGCATCTA has a PBM binding z-score of 0.987. With CGAACTAGGTAATTGACAGGACAGTGAATAGTAA the PBM binding z-score was -0.257. Sequence CCTAGTAGGCCAATCTGGGTCACTCAAGGCTTGA has a PBM binding z-score of 0.875. TCTGCTAGGTCAACGATGGTTAGCTAATCTGCTA gave a PBM binding z-score of 1.26. With GTACCAAGGTGAATAGGTCGTTGAAGAGTAGGCG the PBM binding z-score was 1.01. In the case of CGTCCAAGGTCAAAGGTCAGTGTAGAGATGACGG, the PBM binding z-score is reported as 6.6. Sequence TCATTTAGGTAAAAGGTGAAAGTCGGTGTGGTAA has a PBM binding z-score of 1.4. With ATATGTCGGTTAGCTGGGGTCATTCAGACTAGGC the PBM binding z-score was 5.12. Work on CGTCAAAGTTCATCTAAGGTAACGTAAAGCACGC yielded a PBM binding z-score of 5.24. For CCTACCAGGCCAATCTGGGTCACTCAAGGCTTGA, the PBM binding z-score was 0.999. TAGCCTAGGTCATTGAGCCAGTATAGTACGCATC showed a PBM binding z-score of 2.1. Sequence TAGCCTAGGTCAGATCGGGCCGGTATACGCTATA has a PBM binding z-score of 0.236. GCTAGCAGGCCATATGGGTCACTCAATGACGGGC showed a PBM binding z-score of 0.951. With GCATATAGTTAATACAAGGTGAAAGTCCGATTGT the PBM binding z-score was 0.11. GCTCGGAGGACAAGTTCAGAGCTTTGTCCGTAGA showed a PBM binding z-score of 0.733. GGAACGAGGGCAAGTTGAAAGCAGAGTTTGATGG was tested, and the PBM binding z-score was 0.74. CCTTACGGGTCACGAGGTTATAGAACGACGAGCG showed a PBM binding z-score of 5.31. For ACTAGTTGGTCAGTTGAGGTCACACACAATTCGG, the PBM binding z-score was 4.65. In the case of CACCCTAGGTCAGGGCCAGTATAGGAGGAACGTT, the PBM binding z-score is reported as 0.555. TAGCCTAGGTCATTGGGCCCGTATAGTACGCATC gave a PBM binding z-score of 2.74. In the case of CCTACTGGGCCAAGGGTCATTGATTCCAATGCTC, the PBM binding z-score is reported as 3.45.
